# ± gives the standard deviation of the averaged measurements.
# Columns and labels:
# Assay in all cases: promoter activity interaction Z-score (Lux/OD deviation from empty-vector control); higher = stronger promoter induction by the compound
# [1] = system: E. coli BW25113 acrABp lux reporter
# How it was run: (§1)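 OD600 and luminescence of E. coli BW25113 reporter cultures (40 µl LB Lennox, 384-well plates, 37°C) were measured every 30 min for 12 h. Integration ran over 0–8 h for wild type or 1–9 h for deletion strains, and wells with growth below 10% of the median were dropped. The score is the Z-transformed residual of growth-normalised luminescence fitted against a control.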
# [2] = system: E. coli BW25113 micFp lux reporter
# How it was run: as §1
# [3] = system: E. coli BW25113 ompFp lux reporter
# How it was run: as §1
# [4] = system: E. coli BW25113 robp lux reporter
# How it was run: as §1
# [5] = system: E. coli BW25113 soxSp lux reporter
# How it was run: as §1
# [6] = system: E. coli BW25113 tolCp lux reporter
# How it was run: as §1
# [7] = 0.034 µg/ml, genetic background: wild type
# [8] = 0.034 µg/ml, genetic background: ΔmarA
# [9] = 0.034 µg/ml, genetic background: Δrob
# [10] = 0.034 µg/ml, genetic background: ΔsoxS
# [11] = 0.067 µg/ml, genetic background: wild type
# [12] = 0.067 µg/ml, genetic background: ΔmarA
# [13] = 0.067 µg/ml, genetic background: Δrob
# [14] = 0.067 µg/ml, genetic background: ΔsoxS
# [15] = 0.13 µg/ml, genetic background: wild type
# [16] = 0.13 µg/ml, genetic background: ΔmarA
# [17] = 0.13 µg/ml, genetic background: Δrob
# [18] = 0.13 µg/ml, genetic background: ΔsoxS
# [19] = 0.27 µg/ml, genetic background: wild type
# [20] = 0.27 µg/ml, genetic background: ΔmarA
# [21] = 0.27 µg/ml, genetic background: Δrob
# [22] = 0.27 µg/ml, genetic background: ΔsoxS
smiles,measurement,setting,value
CCN1CCN(C(=O)N[C@@H](C(=O)N[C@@H]2C(=O)N3[C@@H]2SC(C)(C)[C@@H]3C(=O)O)c2ccccc2)C(=O)C1=O [Piperacillin],promoter activity interaction Z-score,[1]; [7],-0.232 ± 0.0098
same,promoter activity interaction Z-score,[1]; [8],-0.0362 ± 0.011
same,promoter activity interaction Z-score,[1]; [9],0.0917 ± 0.12
same,promoter activity interaction Z-score,[1]; [10],-0.171 ± 0.35
same,promoter activity interaction Z-score,[1]; [11],-0.00951 ± 0.16
same,promoter activity interaction Z-score,[1]; [12],-0.975 ± 0.12
same,promoter activity interaction Z-score,[1]; [13],-0.296 ± 0.13
same,promoter activity interaction Z-score,[1]; [14],0.0579 ± 0.55
same,promoter activity interaction Z-score,[1]; [15],-0.124 ± 0.2
same,promoter activity interaction Z-score,[1]; [16],0.866 ± 1.5
same,promoter activity interaction Z-score,[1]; [17],0.0632 ± 0.21
same,promoter activity interaction Z-score,[1]; [18],-0.295 ± 0.39
same,promoter activity interaction Z-score,[1]; [19],-0.155 ± 0.22
same,promoter activity interaction Z-score,[1]; [20],1.08 ± 0.93
same,promoter activity interaction Z-score,[1]; [21],0.045 ± 0.16
same,promoter activity interaction Z-score,[1]; [22],-0.703 ± 0.75
same,promoter activity interaction Z-score,[2]; [7],0.00552 ± 0.088
same,promoter activity interaction Z-score,[2]; [8],-0.146 ± 0.15
same,promoter activity interaction Z-score,[2]; [9],-0.0761 ± 0.045
same,promoter activity interaction Z-score,[2]; [10],-0.264 ± 0.15
same,promoter activity interaction Z-score,[2]; [11],0.13 ± 0.05
same,promoter activity interaction Z-score,[2]; [12],0.0167 ± 0.14
same,promoter activity interaction Z-score,[2]; [13],-0.0679 ± 0.059
same,promoter activity interaction Z-score,[2]; [14],-0.148 ± 0.27
same,promoter activity interaction Z-score,[2]; [15],-0.112 ± 0.27
same,promoter activity interaction Z-score,[2]; [16],-0.0842 ± 0.077
same,promoter activity interaction Z-score,[2]; [17],-0.0193 ± 0.093
same,promoter activity interaction Z-score,[2]; [18],-0.266 ± 0.18
same,promoter activity interaction Z-score,[2]; [19],-0.272 ± 0.16
same,promoter activity interaction Z-score,[2]; [20],-0.139 ± 0.059
same,promoter activity interaction Z-score,[2]; [21],-0.0211 ± 0.15
same,promoter activity interaction Z-score,[2]; [22],-0.639 ± 0.054
same,promoter activity interaction Z-score,[3]; [7],-0.0853 ± 0.096
same,promoter activity interaction Z-score,[3]; [8],0.15 ± 0.27
same,promoter activity interaction Z-score,[3]; [9],-0.247 ± 0.24
same,promoter activity interaction Z-score,[3]; [10],-0.152 ± 0.042
same,promoter activity interaction Z-score,[3]; [11],0.324 ± 0.3
same,promoter activity interaction Z-score,[3]; [12],-0.184 ± 0.32
same,promoter activity interaction Z-score,[3]; [13],0.0351 ± 0.21
same,promoter activity interaction Z-score,[3]; [14],0.0638 ± 0.27
same,promoter activity interaction Z-score,[3]; [15],0.0298 ± 0.29
same,promoter activity interaction Z-score,[3]; [16],0.086 ± 0.054
same,promoter activity interaction Z-score,[3]; [17],-0.035 ± 0.23
same,promoter activity interaction Z-score,[3]; [18],-0.0829 ± 0.38
same,promoter activity interaction Z-score,[3]; [19],0.489 ± 0.45
same,promoter activity interaction Z-score,[3]; [20],0.879 ± 0.27
same,promoter activity interaction Z-score,[3]; [21],1.38 ± 0.61
same,promoter activity interaction Z-score,[3]; [22],0.0824 ± 1.4
same,promoter activity interaction Z-score,[4]; [7],0.0506 ± 0.23
same,promoter activity interaction Z-score,[4]; [8],-0.0397 ± 0.005
same,promoter activity interaction Z-score,[4]; [9],0.283 ± 0.84
same,promoter activity interaction Z-score,[4]; [10],-0.0239 ± 0.021
same,promoter activity interaction Z-score,[4]; [11],0.564 ± 0.3
same,promoter activity interaction Z-score,[4]; [12],0.263 ± 0.19
same,promoter activity interaction Z-score,[4]; [13],0.443 ± 0.078
same,promoter activity interaction Z-score,[4]; [14],0.154 ± 0.23
same,promoter activity interaction Z-score,[4]; [15],0.0585 ± 0.068
same,promoter activity interaction Z-score,[4]; [16],0.404 ± 0.017
same,promoter activity interaction Z-score,[4]; [17],0.606 ± 0.011
same,promoter activity interaction Z-score,[4]; [18],0.00285 ± 0.0042
same,promoter activity interaction Z-score,[4]; [19],0.179 ± 0.51
same,promoter activity interaction Z-score,[4]; [20],0.636 ± 0.1
same,promoter activity interaction Z-score,[4]; [21],0.356 ± 0.1
same,promoter activity interaction Z-score,[4]; [22],-0.904 ± 1.2
same,promoter activity interaction Z-score,[5]; [7],-0.0446 ± 0.039
same,promoter activity interaction Z-score,[5]; [8],-0.141 ± 0.061
same,promoter activity interaction Z-score,[5]; [9],0.0401 ± 0.031
same,promoter activity interaction Z-score,[5]; [10],-0.0874 ± 0.14
same,promoter activity interaction Z-score,[5]; [11],0.017 ± 0.053
same,promoter activity interaction Z-score,[5]; [12],-0.00164 ± 0.038
same,promoter activity interaction Z-score,[5]; [13],0.126 ± 0.088
same,promoter activity interaction Z-score,[5]; [14],0.0907 ± 0.13
same,promoter activity interaction Z-score,[5]; [15],-0.0137 ± 0.014
same,promoter activity interaction Z-score,[5]; [16],-0.056 ± 0.022
same,promoter activity interaction Z-score,[5]; [17],-0.105 ± 0.013
same,promoter activity interaction Z-score,[5]; [18],-0.0509 ± 0.17
same,promoter activity interaction Z-score,[5]; [19],-0.122 ± 0.084
same,promoter activity interaction Z-score,[5]; [20],-0.184 ± 0.011
same,promoter activity interaction Z-score,[5]; [21],-0.0489 ± 0.12
same,promoter activity interaction Z-score,[5]; [22],-0.233 ± 0.7
same,promoter activity interaction Z-score,[6]; [7],0.0285 ± 0.87
same,promoter activity interaction Z-score,[6]; [8],-0.171 ± 0.024
same,promoter activity interaction Z-score,[6]; [9],-0.382 ± 0.53
same,promoter activity interaction Z-score,[6]; [10],0.0095 ± 1.5
same,promoter activity interaction Z-score,[6]; [11],0.334 ± 0.13
same,promoter activity interaction Z-score,[6]; [12],0.917 ± 0.67
same,promoter activity interaction Z-score,[6]; [13],0.279 ± 0.2
same,promoter activity interaction Z-score,[6]; [14],-0.332 ± 0.83
same,promoter activity interaction Z-score,[6]; [15],-0.441 ± 0.82
same,promoter activity interaction Z-score,[6]; [16],-0.635 ± 0.38
same,promoter activity interaction Z-score,[6]; [17],0.0967 ± 0.77
same,promoter activity interaction Z-score,[6]; [18],-0.574 ± 0.84
same,promoter activity interaction Z-score,[6]; [19],-0.552 ± 0.3
same,promoter activity interaction Z-score,[6]; [20],0.498 ± 0.032
same,promoter activity interaction Z-score,[6]; [21],0.489 ± 0.43
same,promoter activity interaction Z-score,[6]; [22],-0.895 ± 0.62

# Reference: the supplement of paper PMC12282887
